These results are taken from ChEMBL document CHEMBL4513216, “Probing the Open Global Health Chemical Diversity Library for Multistage-Active Starting Points for Next-Generation Antimalarials” (ACS Infect Dis, 2020).

About 2,100 (3.2%) of roughly 65,000 compounds showed an effect of 50% or more. The median lay at about -52%. Many of the other results were omitted from the sample, so strong results are more common in it than they were.

This assay relates to Plasmodium falciparum. Kind of assay: Screen against P. falciparum Asexual Blood Stage (ABS), at 5uM. The format is functional, Dd2. The settings on record: tested at 5 uM.
With `CCN1CCN(c2ccc(F)cc2C(C)NCc2ccccn2)CC1` (configuration not stated), the INHIBITION came out at 85.6%.

`CCC(=O)N1CCC2(CC1)C(=O)N(Cc1cccnc1)CCN2C`: the INHIBITION came to 0.961%.

In the case of `CCN1CCNC(=O)C12CCN(C(=O)Cc1ccccn1)CC2`, the INHIBITION was -95%.

As to `O=C(Nc1cccnc1)[C@H]1C[C@H]2OCC[C@H]2N(CC2CC2)C1`, the INHIBITION was -67.1%.

As for `Cc1cccc(OCC(=O)N2CCN(C3CCOC3=O)CC2)c1C` (configuration not stated), the INHIBITION was -13.7%.

As to `Cn1cc(CN2CCCC(CCc3ccc(F)cc3)C2)cn1` (configuration not stated), the INHIBITION came to 74.7%.

Take `O=C(c1ccoc1)N1CCO[C@@H]2CNC[C@@H]21`: the INHIBITION is -14.6%.

On to `CN(C)CCN(Cc1ccco1)C(=O)Cc1cn2ccsc2n1`, for which the INHIBITION is reported as -5.56%.

Take `Cc1nn(C)c2ncc(S(=O)(=O)N3CCN4CCCC4C3)cc12` (configuration not stated): the INHIBITION is recorded as -67.5%.

Take `CC(C)C(CNCc1cccc2c1OCO2)N1CCOCC1` (configuration not stated): the INHIBITION is reported as 76%.

As to `CC(C)c1ocnc1C(=O)N1CCC2(CC1)OCCO2`, the INHIBITION is listed as -39.3%.

As to `Cc1nc(CN2CCO[C@@H]3CNCC[C@@H]3C2)cs1`, the INHIBITION is on record as -15.7%.

Take `CCOC(=O)[C@@H]1[C@@H](c2ccccc2)CN2CCN(C(=O)N(C)C)C[C@H]12`: the INHIBITION is listed as -64%.

For the molecule `c1ccc(CN2CC[C@H]3[C@H]2CCN3c2ncccn2)nc1`, the INHIBITION was -84.3%.

Regarding `Cc1cccc(CN2CC[C@@H]3[C@@H]2CCN3C(=O)c2ccoc2C)n1`, the INHIBITION is -77.9%.

Turning to `Cc1cc(S(=O)(=O)NCC2CNCCOC2)c(C)cc1Cl` (configuration not stated), the INHIBITION came to 75.4%.

On to `CN1CC2(CCNCC2)CC1C(=O)NCCCNc1cccnc1` (configuration not stated), for which the INHIBITION is recorded as -62%.

Turning to `COC[C@H](C)Nc1cc(C)c2ccc(SC)cc2n1`, the INHIBITION is recorded as 75.5%.

Regarding `O=C(C[C@@H]1COC[C@H]2CN(Cc3cccnc3)C[C@@H]12)N1CCCC1`, the INHIBITION is given as -133%.

For `Cc1cccc(CNC2CC3(CCN(CCO)CC3)c3ccccc32)n1` (configuration not stated), the INHIBITION is recorded as 78.6%.

Take `CC(=O)N1CCC2(CN(CC3CCCC3)C2)C1`: the INHIBITION was -99.3%.

With `COCCN1CCN(Cc2ccco2)Cc2ccc(C)nc21`, the INHIBITION was -85%.

Turning to `CN1C[C@@H]2COC[C@]2(C(=O)NCc2cccs2)C1`, the INHIBITION was -12.4%.

On to `C[C@@H]1C[C@@H]2CCN(Cc3ccccn3)C[C@H]2O1`, for which the INHIBITION was -25.2%.

In the case of `CCn1cncc1CN1CCN(CC2(c3ccc(C)cc3)CC2)CC1`, the INHIBITION is reported as 70%.

On to `CC(NCC1CCN(CCO)CC1)c1cccc(Cl)c1` (configuration not stated), for which the INHIBITION is reported as 84.8%.

On to `CC(C)N(C)C(=O)C1CCC2(CCNCC2)O1` (configuration not stated), for which the INHIBITION is -214%.

As for `CN(C)C(=O)N1CCCC2(CCN(Cc3ccncc3)C2)C1` (configuration not stated), the INHIBITION is listed as -29.6%.

With `Cc1cnccc1NCCNC1CCN(CC(C)C)CC1`, the INHIBITION is 80%.

For the molecule `CC(C)CN1CCC2(CC1)C(=O)Nc1ccc(C(=O)NC(C)C)cc12`, the INHIBITION was -39.5%.

Take `CCC(CO)N(Cc1cccc(O)c1)Cc1ccccc1C` (configuration not stated): the INHIBITION was 75.2%.

In the case of `Cc1cnn(CC(C)NCc2ccncc2)c1` (configuration not stated), the INHIBITION was 0.596%.

Turning to `CCc1ccc(CN2CCN(C)c3ncccc3C2)o1`, the INHIBITION is -114%.

Consider `CCn1cc(CN2CCCCC2CCn2ccnc2C)cc1C#N` (configuration not stated), for which the INHIBITION is given as 78.2%.

For the molecule `O=C1CC2(CCCNC2)C(=O)N1Cc1ccccc1` (configuration not stated), the INHIBITION is on record as -15.7%.

On to `Cc1cccc(CN2C[C@H](NS(C)(=O)=O)[C@@H]3OCCC[C@@H]32)n1`, for which the INHIBITION is -121%.

For the molecule `c1ccc(C(Cn2cnnc2)N2CCOCC2)nc1` (configuration not stated), the INHIBITION is recorded as -29.3%.

Turning to `COc1cccc2c(=O)n(C3CCNCC3)cnc12`, the INHIBITION is reported as -104%.

Consider `Cc1cnn(CC(C)NCc2ccc(C#N)cc2F)c1` (configuration not stated), for which the INHIBITION is given as -84.2%.

With `CSc1cccc(CN(C)C(=O)c2cccc(C3CCCNC3)c2)c1` (configuration not stated), the INHIBITION is 77.5%.

For the molecule `O=C(C1CCN(S(=O)(=O)N2CCCC2)CC1)N1CCC2(CC1)OCCO2`, the INHIBITION is reported as -133%.

Take `c1ccc(OC[C@H]2CCC[C@]23CN(Cc2nccs2)CCO3)nc1`: the INHIBITION was 6.16%.

Consider `CO[C@@H]1CCN(c2ncc(F)cn2)[C@@H]2CN(CC3CC3)C[C@@H]21`, for which the INHIBITION was 6.1%.

On to `CCCS(=O)(=O)N1CCN(CCOC)c2nc(C)ccc2C1`, for which the INHIBITION is on record as -87%.

Turning to `Cc1nc(CC(=O)N2CCN(C(C)c3ccccc3F)CC2)cs1` (configuration not stated), the INHIBITION was -60.5%.

Consider `Cc1c(F)cccc1S(=O)(=O)NC(C)(C)CN`, for which the INHIBITION was determined as 80.9%.

As for `O=C(COc1ccc(F)cc1)N1CCCSCC1CN1CCOCC1` (configuration not stated), the INHIBITION is recorded as -80.2%.

For `Cc1ncccc1OCC(=O)N1CCN[C@H]2CS(=O)(=O)C[C@H]21`, the INHIBITION is on record as -151%.

Regarding `c1ccc(CN2CCCC[C@H]3CN(c4ncccn4)C[C@H]32)cc1`, the INHIBITION stood at 3.59%.

For the molecule `Oc1ccc(N2CCN(Cc3ccc(F)cc3Br)CC2)cc1`, the INHIBITION is recorded as -85.8%.

As for `CN1CCC(c2cncc(N(C)C)n2)CC1`, the INHIBITION is -19%.

`CN1CC=C(c2noc(CCC(=O)N3CCCC3)n2)CC1`: the INHIBITION is on record as -71.4%.

For the molecule `N#Cc1ccc(OC[C@]23COC[C@H]2CN(Cc2ccoc2)C3)nc1`, the INHIBITION is listed as -15.7%.

As to `NCC1(c2cccc(F)c2)CCOCC1`, the INHIBITION was 2.49%.

`O=C(C1CNCCO1)N1CCCC(c2ccccc2)(c2ccccc2)C1` (configuration not stated): the INHIBITION is reported as 79.5%.

As to `O=C(C1CCOCC1)N1CCC2(CCNCC2)C1`, the INHIBITION is given as -36.9%.

Turning to `Cc1cc(Br)cnc1NCCN1CCC(N(C)C)CC1`, the INHIBITION is 89.1%.

Consider `CCc1ccc(CN2C[C@H](OC)[C@H]3COC[C@H]32)o1`, for which the INHIBITION was -53%.

As to `Cc1cnc(CN2CC=C(c3c[nH]c4ncccc34)CC2)o1`, the INHIBITION is 12.6%.

On to `COc1cccc(CNCc2cccnc2-n2cccn2)c1OC`, for which the INHIBITION is given as 70.1%.

On to `CN1CCc2c(C#N)c(NCCCO)n3cnnc3c2C1`, for which the INHIBITION is -82.4%.

Consider `COc1cc(CN2CCCC(Nc3cccc(F)c3)C2)cc(Cl)c1O` (configuration not stated), for which the INHIBITION is on record as 91.7%.

In the case of `Cc1nc(C2(NCC(=O)NC(=O)Nc3ccccc3)CCCCC2)no1`, the INHIBITION was -126%.

On to `CCC(NCc1ccccc1Cl)c1ccccc1OCC(=O)NC` (configuration not stated), for which the INHIBITION worked out at 74.7%.

Turning to `CN1CCCc2c1nc1c(c2N)CCCC1`, the INHIBITION is 75.8%.

Regarding `O=C(NC[C@]12COC[C@H]1CN(Cc1ccncc1)C2)c1ccno1`, the INHIBITION is recorded as -67.3%.

`O=C(Cc1ccc(O)c(F)c1)N1CCN(CC2CC2)[C@@H]2CS(=O)(=O)C[C@@H]21`: the INHIBITION is on record as -78.4%.
